Results reported in PubChem BioAssay (NCATS).
A number with no mark means an inactive call. Results filed as inconclusive are left out. The source made the active and inactive calls. Unless noted, calls come from the whole dose curve; as a rule, active = well fitted curve in either direction with a large enough effect (not every such curve was filed as active); inconclusive = small, poorly fitted or top-dose-only effect, or another doubt; inactive = flat fitted curve, though single readings scatter.

How the values were obtained:
[1] = AP1 Signaling Pathway (AID 357); conditions: ME-180 AP-1-bla reporter, EGF-induced, beta-lactamase ratio, 5 h; at 17.2 µM (top of the series) unless noted;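 note: ME-180 reporter cells stimulated with EGF at its EC50 level; % is set by controls: 0 for no effect and ±100 for the full control effect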
Procedure, shortened: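 Cells are seeded overnight, exposed to compound titrations and an EC50 level of EGF for 5 hours at 37 °C, then loaded with CCF4 dye for 2.5 hours. Beta-lactamase activity under the AP-1 element is read as a blue/green ratio.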

[2] = NFAT Signaling Pathway (AID 444); conditions: Jurkat NFAT-bla M1, carbachol, beta-lactamase ratio, 5 h; at 17.2 µM (top of the series) unless noted;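 note: carbachol stimulus at about its EC50 of 1 µM final; % is set by controls: 0 for no effect and ±100 for the full control effect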
Procedure, shortened: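 Read-out: CCF4 FRET ratio (460 nm/530 nm) after 1 h RT dye loading, used for %activity and AC50 from titration series. Cells: Jurkat NFAT-β-lactamase/M1 line, treated with compound plus 1 uM carbachol for 5 h, 37 °C.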

[3] = Stat Signaling Pathway (AID 446); conditions: ME-180 SIE beta-lactamase reporter, IL-6 stimulated, 5 h; at 17.2 µM (top of the series) unless noted;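 note: ME-180 cervical cancer cells given 40 pM IL-6 alongside compound; SIE-controlled beta-lactamase reporter measured as 460/530 nm FRET emission ratio; % is set by controls: 0 for no effect and ±100 for the full control effect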
Procedure, shortened: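 Compound effects on IL-6-induced STAT reporter activity were measured in ME-180 cells. After overnight culture, cells were co-treated with 40 pM IL-6 for 5 hrs before beta-lactamase substrate loading at room temperature.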

[4] = target: Glucocorticoid receptor (Homo sapiens) (UniProt P04150); test: GR-GFP Redistribution (AID 450;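 active = compounds whose dose series gives a full or clear partial fitted curve of increased nuclear translocation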; note: potency is the fitted concentration of half-maximal effect)
[5] = qHTS Assay for Identification of Small Molecule Agonists for Hypoxia Response Element Signaling Pathway (AID 914; active = well fitted activation curve with a large enough effect in the signal ratio, with a control signal flat, not every such curve was filed as active; the % refers to the signal ratio; note: potency is the fitted concentration of half-maximal effect; for activation: % of control where 0% means no effect); conditions: ME-180 (cervical carcinoma) HRE-bla reporter, beta-lactamase ratio, CoCl2, 17 h; activation: stronger effect = higher value
Procedure, shortened: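 Cells were plated overnight, pin-dosed with compound in a titration series, co-stimulated with EC50 CoCl2 and incubated 17 hours at 37 degrees Celsius. CCF4 substrate was then loaded, and AC50 values came from the 460nm/530nm ratio.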

Sequence of Glucocorticoid receptor (Homo sapiens) (P04150 whole entry, looked up): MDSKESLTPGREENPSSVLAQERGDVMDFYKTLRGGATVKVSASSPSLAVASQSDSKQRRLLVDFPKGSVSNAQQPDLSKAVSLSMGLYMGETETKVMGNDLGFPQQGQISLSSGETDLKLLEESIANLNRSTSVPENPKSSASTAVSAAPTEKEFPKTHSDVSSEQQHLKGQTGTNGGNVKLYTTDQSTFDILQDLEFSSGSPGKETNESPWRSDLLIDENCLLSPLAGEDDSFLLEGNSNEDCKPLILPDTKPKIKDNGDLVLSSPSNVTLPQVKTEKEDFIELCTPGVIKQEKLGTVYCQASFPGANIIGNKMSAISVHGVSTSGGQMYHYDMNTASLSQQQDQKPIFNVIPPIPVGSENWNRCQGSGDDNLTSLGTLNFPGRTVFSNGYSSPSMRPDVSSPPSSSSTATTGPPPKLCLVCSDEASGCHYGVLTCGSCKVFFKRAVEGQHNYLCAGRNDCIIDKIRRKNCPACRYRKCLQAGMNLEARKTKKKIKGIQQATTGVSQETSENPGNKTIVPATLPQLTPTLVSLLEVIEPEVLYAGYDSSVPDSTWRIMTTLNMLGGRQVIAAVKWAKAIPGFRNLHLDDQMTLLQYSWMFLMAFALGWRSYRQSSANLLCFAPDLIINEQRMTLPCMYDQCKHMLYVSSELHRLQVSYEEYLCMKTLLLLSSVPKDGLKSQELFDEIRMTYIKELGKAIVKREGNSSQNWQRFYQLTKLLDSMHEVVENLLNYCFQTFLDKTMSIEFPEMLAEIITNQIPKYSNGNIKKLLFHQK

Compound | activity change, negative = inhibition [1] [%] | activity change, negative = inhibition [2] [%] | activity, negative = inhibition [3] [%] | Potency [4] [µM] | activation [5] [%] | Potency [5]
CC(C)(C)C1=Nn2c(nnc2-c2ccccn2)SC1 | 4.11 | 0.351 | 4.69 | > 20.6 | -1.04 | 
Cc1cccc(-n2ncc3c(NCc4ccco4)ncnc32)c1 | -15.1 | -12.4 | -20.3 | > 20.6 | 8.46 | 
CC1=CC(c2ccccc2)n2nc(N3C(=O)C4CC=CCC4C3=O)nc2N1 (stereo not given) | 0.952 | 13.9 | 11.6 | > 20.6 | 6.95 | 
CC(C)c1nc(N2CCOCC2)c(C#N)c2c1COC(C)(C)C2 | -19.1 | -4.43 | 11.9 | > 20.6 | -24.7 | 
CN(C)c1ccc(C=Nc2cnn(C)c2C(N)=O)cc1 | -9.71 | 2.44 | -12.3 | > 20.6 | -1.16 | 
COc1ccc(C2=Nn3c(nnc3-c3ccccn3)SC2)cc1OC | -18.1 | 23.1 | -0.925 | > 20.6 | -20.2 | 
CCCCOc1nc2ccccc2nc1C(C#N)C(=O)NC1CCCCC1 (stereo not given) | 8.43 | -13.6 | 25.7 | > 20.6 |  | 12.6 µM (active)
COC(=O)c1sc(NC(C)=O)c(C(=O)OC)c1C | 2.69 | 2.63 | 1.36 | > 20.6 | 21.1 | 
Cc1cc(CC(=O)O)c(C)cc1CC(=O)O | 11.9 | 2.75 | 2.12 | > 20.6 | 5.91 | 
Cn1ccnc1SCCC#N | -0.27 | -6.48 | 5.85 | > 20.6 | 14 | 
O=C1C(=O)N(Cc2cccnc2)C(c2ccccn2)/C1=C(/O)c1ccccc1 (stereo not given) | -5.8 | -4.6 | 4.87 | > 20.6 | 2.14 | 
CSc1nc(C)c2c(c1C#N)CCCC2 | -16.1 | -18.1 | 16.1 | > 20.6 | -4.49 | 
Cc1nnc(SCCC#N)n(CCC#N)c1=O | 25.1 | -2.84 | -5.67 | > 20.6 | 15.5 | 
CCC(C(=O)Nc1ncn[nH]1)(C(F)(F)F)C(F)(F)F | 3.02 | -11.9 | 13 | > 20.6 | -10.1 | 
CC1(C)CC(=O)c2cc(C(=O)N3CCCC(C)(C)C3)c(=O)n(-c3ccccc3)c2C1 | 8.53 | -0.00696 | -7.18 | > 20.6 |  | 3.98 µM (active)
Cc1cc(C)n(C(=O)CN2C(=O)CCC2=O)n1 | 14.2 | 0.324 | 3.71 | > 20.6 | 6.68 | 
Cc1cc(=O)oc(C)c1C(=O)Nc1cccc2nonc12 | -1.38 | 11.1 | -0.713 | > 20.6 | 1.4 | 
COc1ccc(CNC(=O)c2c(C)cc(=O)oc2C)cc1OC | 13.7 | 13.8 | 9.9 | > 20.6 | 12.6 | 
CCOc1ccc(Cn2c(O)cc(=O)[nH]c2=O)cc1 | 11.9 | 2.3 | 5.06 | > 20.6 | 5.51 | 
CC(=O)N1CC=C2C(C#N)=C(N)C(C#N)(C#N)[C@H](c3ccoc3)[C@H]2C1 | 8.44 | -12.2 | 10.5 | > 20.6 | -26.3 | 
CC(C)C1Cc2c(C#N)c(N)n(C)c(=S)c2CO1 (stereo not given) | -4.25 | -23.6 | 4.22 | > 20.6 | -0.94 | 
Cc1cccc(OCC(=O)NCC(=O)n2nc(C)cc2C)c1 | 2.67 | 12.1 | 4.06 | > 20.6 | 14.3 | 
O=C(O)CCN(CCC(=O)O)c1nnc(SCc2ccccc2)s1 | 8.29 | 12.2 | 11.2 | > 20.6 | 24.5 | 
